Screening data (PubChem BioAssay)
Shiga toxin inh: A qHTS for Small Molecule Inhibitors of Shiga Toxin; Vero cells, Shiga toxin protein synthesis inhibition reporter; inhibition, % at 38.7 µM; 290,000 compounds, 9.2% hits; in the data active means inhibition mostly above about 28%, no sharp cut-off; inactive means mostly below about 43%
HCMV inh: qHTS Assay for inhibitors of the human cytomegalovirus (HCMV). HFF cells, HCMV-luciferase reporter, 72 h; stronger effect = lower value. AID 1259415, 2018. 410,000 compounds, 4.5% hits. activity change, negative = inhibition, % at 57.5 µM; in the data active means activity change below about -60%; inconclusive means no clear call, values can overlap the other calls; inactive means above about -39%
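After 16 h attachment at 37C, HFF cells received test compound and HCMV-luciferase (1 PFU/cell); reporter luminescence read 72 h later, data normalized against buffer-only and known inhibitor Salinomycin.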
Pf growth 96h: Primary qHTS for delayed death inhibitors of the malarial parasite plastid, 96 hour incubation; 320,000 compounds, 6.9% hits; P. falciparum luciferase reporter growth, 96 h; Potency, µM (series often up to 28.7 µM), most hits filed as inhibitors; AID 504834, 2011
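Two-generation exposure (96 h) targets delayed-death phenotype. Reporter parasites carrying integrated firefly luciferase, in red cells at 2% hematocrit and 0.05% parasitemia final, kept at 37 C, 5% CO2; luminescence loss indicates inhibition.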
HCV inhibitor: qHTS Assay for Inhibitors of Hepatitis C Virus (HCV); Huh7.5.1 HCVcc-Cre infection, luciferase reporter, 44 h; Potency, µM (highest dose often 41.8 µM), actives largely listed as inhibitors; 340,000 compounds, 3.4% hits; AID 651820, 2012
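Cells seeded at 1,000/well and cultured 4 h, then compounds added followed by HCVcc-Cre virus (~0.5 moi). After 44 h further culture, luciferase substrate was added, plates held 15 min at room temperature, and luminescence read for 15 sec.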
CHX counter: Cycloheximide Counterscreen for Small Molecule Inhibitors of Shiga Toxin; AID 2314, 2010; max response, %; 300,000 compounds, 12% hits; cell reporter, cycloheximide protein synthesis inhibition counterscreen; in the data active means max response mostly above about 13%, no sharp cut-off; inactive means mostly below about 14%; further: read at 38.3 µM for the half of the compounds with a filed dose
Pf growth 48h: Primary qHTS for delayed death inhibitors of the malarial parasite plastid, 48 hour incubation; P. falciparum luciferase growth in erythrocytes, 48 h; Potency, µM (highest dose often 28.7 µM), hits mostly inhibitors; 310,000 compounds, 5.9% hits
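Luminescence readout; reporter = integrated firefly luciferase in P. falciparum. RBC culture at 2% hematocrit, 0.1% parasitemia final, 37 C/5% CO2; decreased signal taken as growth inhibition.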
A number is an active result. Most compounds without a hit are left out; they make up all but 21% or so of the library. Unless noted, the call rests on the fitted dose curve; in most records, active means well fitted inhibition curve with a large enough effect; inconclusive means small, poorly fitted or top-dose-only effect, or another doubt; inactive means no such curve, though single readings can be large or run the other way.

`COc1ccc(N=C2SCC(=O)N2Cc2ccccc2)cc1` gave Shiga toxin inh inactive, HCMV inh inactive, Pf growth 96h 9.3µM, HCV inhibitor inactive, CHX counter inactive and Pf growth 48h inactive.
For CCCCOc1ccc(Cc2cnc(N)nc2N)cc1 the results were Shiga toxin inh inactive, HCMV inh inconclusive, Pf growth 96h inconclusive, HCV inhibitor inconclusive, CHX counter inactive and Pf growth 48h inconclusive.
Screening O=C(O)c1ccc2c(c1)C(=O)/C(=C\c1ccco1)C2=O returned Shiga toxin inh inactive, HCMV inh inactive, Pf growth 96h 12µM, HCV inhibitor inactive, CHX counter inactive and Pf growth 48h inactive.
`Cn1cnc(S(=O)(=O)N2CCCC(C(=O)NCc3ccc(Cl)cc3)C2)c1` (stereo not drawn) gave HCMV inh inactive.
For O=c1c2ccccc2nc(COc2ccccc2)n1/N=C/c1c[nH]c2ccccc12 the results were Shiga toxin inh inactive, HCMV inh inactive, Pf growth 96h inactive, HCV inhibitor inactive, CHX counter inactive and Pf growth 48h inactive.
Cc1cccc(COCC(CC(C)C)N2CCN(C(=O)c3ccc(C(C)(C)C)cc3)CCC2=O)c1 (stereo not drawn) was read as Shiga toxin inh inactive, HCMV inh inactive, Pf growth 96h inconclusive, HCV inhibitor inconclusive, CHX counter inactive and Pf growth 48h 7.4µM.
`O=C(O)Cc1ccc(S(=O)(=O)Nc2ccccc2C(=O)O)cc1` gave Shiga toxin inh inactive, HCMV inh inactive, Pf growth 96h inactive, HCV inhibitor inactive, CHX counter inactive and Pf growth 48h inactive.
For CC(=O)c1cn(Cc2ccccc2F)c2ccccc12 the results were Shiga toxin inh inactive, HCMV inh -79, Pf growth 96h inactive, HCV inhibitor inconclusive, CHX counter inactive and Pf growth 48h inconclusive.
O=C1c2cccc(Sc3ccccc3)c2C(=O)c2c(Sc3ccccc3)cccc21 was read as Shiga toxin inh inactive, HCMV inh inactive, Pf growth 96h inconclusive, HCV inhibitor inactive, CHX counter inactive and Pf growth 48h 13µM.
COCCCn1c(=NC(=O)c2ccncc2)c(C#N)cc2c(=O)n3cccc(C)c3nc21 was read as Shiga toxin inh inactive, HCMV inh inactive, Pf growth 96h inactive, HCV inhibitor inactive, CHX counter inactive and Pf growth 48h 2.94µM.
For Cc1cccc(C(=O)NCc2cn3cccc(C)c3n2)c1 the results were HCMV inh inactive.
`O=C(NCc1ccccc1)NC(=O)c1ccccc1F` gave Shiga toxin inh 32.8, HCMV inh inactive, Pf growth 96h inconclusive, HCV inhibitor inactive, CHX counter 27.5 and Pf growth 48h inactive.
For CSc1nc2ccc(NS(=O)(=O)c3cccc(Cl)c3Cl)cc2s1 the results were Shiga toxin inh inactive, HCMV inh inconclusive, Pf growth 96h inactive, HCV inhibitor inactive, CHX counter 17 and Pf growth 48h inactive.
CCCN(CCC)C(=O)Cn1c(=O)n(-c2ccc(C)cc2)c(=O)c2ccc(C(=O)NCc3ccccc3Cl)cc21 was read as HCMV inh inactive.
For Cc1ccc(NC(=O)CSCc2n[nH]c(=O)[nH]2)c(Br)c1 the results were Shiga toxin inh inactive, HCMV inh inactive, Pf growth 96h inactive, HCV inhibitor inactive, CHX counter inactive and Pf growth 48h inactive.
Screening COc1ccc(NC(=O)CN2C(=O)c3ccccc3S2(=O)=O)cc1S(=O)(=O)N1CCOCC1 returned HCMV inh inactive, Pf growth 96h inactive, HCV inhibitor inactive and Pf growth 48h inactive.
CCc1cnc2c(c1SCC(=O)c1ccc(OC)cc1)c(=O)n(C)c(=O)n2C was read as HCMV inh inactive.
`CCOC(=O)c1sc2nc3c(SCC(=O)O)cc(C(=O)c4cc(F)ccc4O)cn3c(=O)c2c1C` gave Shiga toxin inh inactive, HCMV inh inactive, Pf growth 96h inactive, HCV inhibitor inactive, CHX counter inactive and Pf growth 48h inactive.
CCOC(=O)C1=C(NC(=S)NC(=O)c2ccccc2)c2ccccc2CC12CCCC2 was read as Shiga toxin inh inactive, HCMV inh -99, Pf growth 96h inconclusive, HCV inhibitor inconclusive, CHX counter inactive and Pf growth 48h inconclusive.
`CCN(Cc1ccc(NC(C)=O)cc1)CC1CCCN(CCc2cccc(OC)c2)C1` (stereo not drawn) gave Shiga toxin inh inactive, HCMV inh inactive, Pf growth 96h 11.7µM, HCV inhibitor inconclusive, CHX counter inactive and Pf growth 48h 11.7µM.
Screening CC(=O)Nc1ccc(OC(=O)N2CCCCC2)cc1 returned Shiga toxin inh inactive, HCMV inh inconclusive, Pf growth 96h inconclusive, HCV inhibitor inactive, CHX counter 12 and Pf growth 48h inactive.
For CCN(CC)C(=O)Cn1c(=O)cc(C)c2c(C)nn(-c3ccc(C)cc3)c21 the results were HCMV inh inactive.
`O=C(NNC1=Nc2cccc3cccc1c23)c1ccccc1Br` gave Shiga toxin inh inactive, HCMV inh inactive, Pf growth 96h inconclusive, HCV inhibitor inactive, CHX counter inactive and Pf growth 48h inconclusive.
For CCCCCn1c(CCCNC(=O)c2ccc(Cl)cc2)nc2ccccc21 the results were HCMV inh inactive.
Cc1ccc(NC(=O)CSc2ncccn2)cc1F was read as Shiga toxin inh 64, HCMV inh inactive, Pf growth 96h inactive, HCV inhibitor inactive, CHX counter 46 and Pf growth 48h inactive.
Screening CC(=O)NC(C)c1nc2ccccc2n1Cc1ccccc1Cl (stereo not drawn) returned HCMV inh inactive.
`COc1ccc2c(c1)C=C(C(=O)OCc1cccnc1)CO2` gave Shiga toxin inh inactive, HCMV inh inconclusive, Pf growth 96h inactive, HCV inhibitor inactive, CHX counter inactive and Pf growth 48h inactive.
`C=CCCCCCCCCC(=O)O` gave Shiga toxin inh inactive, Pf growth 96h inactive, CHX counter inactive and Pf growth 48h inactive.
For N=c1n(CCN2CCCCC2)c2ccccc2n1CC(O)c1ccc(Cl)c(Cl)c1 (stereo not drawn) the results were Shiga toxin inh inactive, HCMV inh -97, Pf growth 96h 0.29µM, HCV inhibitor 13µM and CHX counter inactive.
